Measurements as given in PubChem BioAssay AID1048 (The Scripps Research Institute Molecular Screening Center, 2008).
The campaign covered roughly 99,000 compounds. About 390 (0.39%) were called active. What follows is part of a selection rich in actives, with near analogues and random picks from the rest. Unmarked numbers belong to inactive results. No stated cut-off is given here; in the data, active means TR-FRET ratio above about 2000; inactive means the rest.

Test: TR-FRET detection interference compounds, artefact control for PPARgamma SRC-3 recruitment agonists, biochemical, TR-FRET ratio (AID 1048)
Conditions: TR-FRET artefact counter-screen, PPARgamma/SRC-3 format; at 8 µM; hits give high values

With `O=C(CCc1ccccc1)Nc1nn[nH]n1` as the compound, how does the TR-FRET ratio read?
The TR-FRET ratio was 1720.

With `COc1cccc(CC2(CO)CCCN(Cc3nc(-c4cccs4)oc3C)C2)c1` (centres undefined) as the compound, how does the TR-FRET ratio read?
The TR-FRET ratio was 1600.

Which TR-FRET ratio does the source give for `Cc1c(C(=O)Nc2ccccc2)sc2nc3n(c(=O)c12)CCCCC3` here?
The TR-FRET ratio was 1500.

With `CCOP(=O)(OCC)C(Nc1ccc([N+](=O)[O-])cc1)c1ccc(Cl)cc1` (centres undefined) as the compound, how does the TR-FRET ratio read?
Its TR-FRET ratio is 1560.

For `O=C(CSc1cccc[n+]1[O-])NCCCc1ccccc1`, which TR-FRET ratio is on record?
Its TR-FRET ratio is 1360.

For `O=C(NCc1ccncc1)NC12CC3CC(CC(C3)C1)C2`, which TR-FRET ratio is on record?
The TR-FRET ratio was 1490.

With `Cc1ccc(C(=O)OC(C)CN2CCOCC2)cc1` (centres undefined) as the compound, how does the TR-FRET ratio read?
Its TR-FRET ratio is 1500.

Which TR-FRET ratio does the source give for `CC(C)N1CCC(NC(=O)Nc2ccccc2)CC1` here?
Its TR-FRET ratio is 1620.

For `CCN(CC(=O)NCCc1ccccc1)S(=O)(=O)c1ccc(C)cc1`, which TR-FRET ratio is on record?
The TR-FRET ratio was 1520.

For `O=C(C1CCN(C2CCN(Cc3cccc4c3OCO4)CC2)CC1)N1CCOCC1`, which TR-FRET ratio is on record?
Its TR-FRET ratio is 1420.

With `Cc1ccc2nsnc2c1NC(=O)c1ccccc1[N+](=O)[O-]` as the compound, how does the TR-FRET ratio read?
Its TR-FRET ratio is 1630.

With `CCn1ccnc1CN(C)Cc1nc(-c2ccc3c(c2)OCO3)no1` as the compound, how does the TR-FRET ratio read?
Its TR-FRET ratio is 1670.

For `COc1cc(CNc2ncn[nH]2)ccc1OCc1ccccc1C`, which TR-FRET ratio is on record?
The TR-FRET ratio was 1650.

With `COc1ccc(C(=O)CSc2nnc(-c3ccco3)o2)cc1` as the compound, how does the TR-FRET ratio read?
Its TR-FRET ratio is 1800.

With `Cc1cc(C(=O)CC#N)c(C)n1-c1c(C)n(C)n(-c2ccccc2)c1=O` as the compound, how does the TR-FRET ratio read?
The TR-FRET ratio was 1450.

For `Cc1ccccc1-c1n[nH]c(=S)n1C`, which TR-FRET ratio is on record?
The TR-FRET ratio was 1470.

With `Cc1cc(OCC(=O)NC2CCN(C)CC2)ccc1[N+](=O)[O-]` as the compound, how does the TR-FRET ratio read?
The TR-FRET ratio was 1610.

With `Cc1cc(C(=O)NNC(=O)c2cccc(S(=O)(=O)N3CCOCC3)c2)c2ccccc2n1` as the compound, how does the TR-FRET ratio read?
Its TR-FRET ratio is 1670.

Which TR-FRET ratio does the source give for `CCc1ccc(OCC(=O)OCC(=O)c2c(N)n(C)c(=O)n(C)c2=O)cc1` here?
Its TR-FRET ratio is 1320.

For `COC(=O)c1ccc(C(=O)OC)c(NC(=S)N2CCN(c3ccc(F)cc3)CC2)c1`, which TR-FRET ratio is on record?
Its TR-FRET ratio is 1500.

For `CC(=O)c1ccc(NC(=S)N(Cc2ccccc2)C(C)C2CC2)cc1` (centres undefined), which TR-FRET ratio is on record?
Its TR-FRET ratio is 1760.

Which TR-FRET ratio does the source give for `CCOC(=O)N1CCN(C(=O)Cn2cnc3ccccc3c2=O)CC1` here?
Its TR-FRET ratio is 1650.

For `CN1CCN(c2ccc(S(=O)(=O)N3CCCCC3)cc2NC(=O)Cc2ccccc2F)CC1`, which TR-FRET ratio is on record?
The TR-FRET ratio was 1600.

With `CC(=O)C1C(c2ccc(Cl)cc2)c2c(n[nH]c2C)CC1(C)O` (centres undefined) as the compound, how does the TR-FRET ratio read?
Its TR-FRET ratio is 1710.

Which TR-FRET ratio does the source give for `COc1cc(COCC(O)CN2CCN(Cc3ccc4c(c3)OCO4)CC2)cc(OC)c1OC` (centres undefined) here?
Its TR-FRET ratio is 1800.

With `O=C(Nc1ccc2ccccc2c1)/C(=C\c1ccc2c(c1)OCO2)NC(=O)c1ccco1` as the compound, how does the TR-FRET ratio read?
The TR-FRET ratio was 1560.

For `COc1ccc(-n2c(=S)[nH]c3sc4c(c3c2=O)CCc2ccccc2-4)cc1`, which TR-FRET ratio is on record?
The TR-FRET ratio was 1560.

Which TR-FRET ratio does the source give for `O=C(Nc1ccc(NC(=O)c2ccco2)c(Cl)c1)c1cccc([N+](=O)[O-])c1` here?
The TR-FRET ratio was 1700.

Which TR-FRET ratio does the source give for `CCn1c(=O)cc(SCC(=O)NCCC2=CCCCC2)c2ccccc21` here?
Its TR-FRET ratio is 1710.
